{
  "source": "PubChem BioAssay AID743445",
  "about": "(Broad Institute, 2014)",
  "note": "Among all 310,000 compounds or so, about 1,700 (0.55%) were called active. Only a selection was taken, and actives are over-represented in it overall. Values without a mark were called inactive. Rule as the data show it: active = inhibition above about 50%; inactive = the rest.",
  "data": [
    {"target": "Histone-lysine N-methyltransferase NSD2 (Homo sapiens) (UniProt O96028)", "sequence (O96028 whole entry, looked up)": "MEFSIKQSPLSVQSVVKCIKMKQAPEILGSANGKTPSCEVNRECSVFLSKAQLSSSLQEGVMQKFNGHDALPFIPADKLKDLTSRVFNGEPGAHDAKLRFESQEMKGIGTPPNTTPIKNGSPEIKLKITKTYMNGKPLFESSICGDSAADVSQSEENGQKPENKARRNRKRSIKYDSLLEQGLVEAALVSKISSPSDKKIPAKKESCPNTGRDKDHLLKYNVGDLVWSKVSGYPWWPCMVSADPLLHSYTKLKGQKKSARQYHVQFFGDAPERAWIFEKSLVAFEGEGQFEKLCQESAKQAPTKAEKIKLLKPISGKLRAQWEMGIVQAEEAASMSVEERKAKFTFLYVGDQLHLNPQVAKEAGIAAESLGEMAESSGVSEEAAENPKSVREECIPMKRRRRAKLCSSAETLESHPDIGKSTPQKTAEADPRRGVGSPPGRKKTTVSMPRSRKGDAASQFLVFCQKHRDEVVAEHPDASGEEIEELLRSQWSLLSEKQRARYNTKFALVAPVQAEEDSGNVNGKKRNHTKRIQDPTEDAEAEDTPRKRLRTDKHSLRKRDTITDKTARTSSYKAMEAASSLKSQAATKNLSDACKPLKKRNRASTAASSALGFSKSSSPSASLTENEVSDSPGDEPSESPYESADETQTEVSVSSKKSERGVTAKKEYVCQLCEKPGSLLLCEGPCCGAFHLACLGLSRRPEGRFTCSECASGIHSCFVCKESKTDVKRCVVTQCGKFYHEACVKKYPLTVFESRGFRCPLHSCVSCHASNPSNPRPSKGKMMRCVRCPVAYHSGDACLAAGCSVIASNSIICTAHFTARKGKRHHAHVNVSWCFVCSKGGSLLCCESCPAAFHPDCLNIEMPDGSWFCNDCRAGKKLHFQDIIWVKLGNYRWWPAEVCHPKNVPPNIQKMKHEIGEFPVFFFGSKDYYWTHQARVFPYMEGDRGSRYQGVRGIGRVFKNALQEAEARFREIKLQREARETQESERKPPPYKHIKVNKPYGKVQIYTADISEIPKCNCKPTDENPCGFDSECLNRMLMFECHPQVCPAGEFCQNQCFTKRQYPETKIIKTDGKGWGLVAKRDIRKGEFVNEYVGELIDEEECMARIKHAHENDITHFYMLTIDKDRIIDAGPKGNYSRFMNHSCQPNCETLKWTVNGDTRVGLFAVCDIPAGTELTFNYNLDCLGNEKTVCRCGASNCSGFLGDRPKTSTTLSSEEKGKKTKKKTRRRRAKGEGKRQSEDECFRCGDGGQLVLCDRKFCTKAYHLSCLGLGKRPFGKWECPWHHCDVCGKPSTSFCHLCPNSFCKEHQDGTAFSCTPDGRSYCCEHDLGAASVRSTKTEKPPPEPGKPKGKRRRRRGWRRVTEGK", "assay": "blockers of NSD2 lysine methylation activity – biochemical, AlphaScreen, single concentration, set 2, primary screen (AID 743445)", "conditions": "NSD2 peptide methylation, 120 min, at 12.5 µM, stronger effect = higher value", "values": [
      {"smiles": "COc1ccc(-c2cc(-c3nnc(SCC(=O)Nc4cccc5ccccc45)n3N)[nH]n2)cc1", "inhibition": "-2.83%"},
      {"smiles": "COc1ccccc1-c1cc(NC(C)=O)c2ncc(-c3ccc(F)cc3)n2c1", "inhibition": "-0.432%"},
      {"smiles": "COc1cccc(CNC(=O)C2CCCN(c3nc4ccccc4o3)C2)c1OC", "note": "(stereo not given)", "inhibition": "0.947%"},
      {"smiles": "CCOc1ccc(/C=C/C(=O)OCC(=O)c2ccccc2OC)cc1OC", "inhibition": "-0.606%"},
      {"smiles": "O=C(O)c1ccccc1/C=N/Nc1ccc(S(=O)(=O)Nc2ccc(Cl)cc2)cc1[N+](=O)[O-]", "inhibition": "14.9%"},
      {"smiles": "COc1cccc2cc(/C(C)=N/NC(=O)c3ccco3)oc12", "inhibition": "-1.2%"},
      {"smiles": "O=C(CSc1nc2sc3c(c2c(=O)n1-c1ccccc1)CCCC3)NN=Cc1ccc(OCc2ccccc2)cc1", "inhibition": "6.16%"},
      {"smiles": "CC(=O)Nc1ccc(S(=O)(=O)Nc2ccc(N3CCCCC3)cc2)cc1", "inhibition": "11.4%"},
      {"smiles": "Nc1ccn([C@@H]2O[C@H](C(=O)N[C@H]3CCCCNC3=O)[C@@H](O)[C@H]2O)c(=O)n1", "inhibition": "-3.79%"},
      {"smiles": "O=C(CN1CCC(NC(=O)NCc2ccccc2)CC1)Nc1ccc2c(c1)OCCO2", "inhibition": "-3.14%"},
      {"smiles": "C(=N/Nc1cc(N2CCOCC2)nc(N2CCOCC2)n1)/c1ccccc1", "inhibition": "50.1% (active)"},
      {"smiles": "Cc1ccc(C(=O)C2CCN(CC(=O)NCCC(C)C)CC2)cc1", "inhibition": "-1.14%"},
      {"smiles": "O=C(CNC(=O)c1ccccc1)Oc1ccc([N+](=O)[O-])cc1", "inhibition": "53.4% (active)"},
      {"smiles": "CCOC(=O)N1CCN(CCC(=O)Nc2ccccc2)CC1", "inhibition": "-3.41%"},
      {"smiles": "Cc1ccccc1S(=O)(=O)NC(=O)C1(C)CCN1C(=O)C1(c2ccccc2)CCCC1", "note": "(stereo not given)", "inhibition": "-0.963%"},
      {"smiles": "O=C(CSc1nnc(-c2cccc(Cl)c2)n1Cc1ccco1)Nc1ccc(OCc2ccccc2)cc1", "inhibition": "-1.47%"},
      {"smiles": "COc1cc(/C=C/C(=O)n2cnc3ccccc32)cc(OC)c1OC", "inhibition": "0.939%"},
      {"smiles": "COc1ccc(N2CCN(CCNS(=O)(=O)c3ccc(C(C)(C)C)cc3)CC2)cc1", "inhibition": "9.53%"},
      {"smiles": "CCOc1ccc(Oc2c(Cl)cnn(-c3ccc(C)cc3)c2=O)cc1", "inhibition": "-2.84%"},
      {"smiles": "O=C(NN=Cc1ccc(N2CCOCC2)cc1)c1cc2ccccc2cc1O", "inhibition": "-0.134%"},
      {"smiles": "CCN(CC)c1ccc(NC(=O)c2ccc(Cl)nc2)cc1", "inhibition": "2.22%"},
      {"smiles": "O=C(CN1CCOCC1)N/N=C/c1ccc(-c2ccc(Br)cc2)o1", "inhibition": "4.03%"},
      {"smiles": "CCOC(=O)C1=C(C)NC2=C(C(=O)CC(C)(C)C2)C1c1ccc2c(c1)OCO2", "note": "(stereo not given)", "inhibition": "15.9%"},
      {"smiles": "CC(C)(C)CC(=O)Nc1nnc(SCC(=O)NCc2cccs2)s1", "inhibition": "63.2% (active)"},
      {"smiles": "COc1ccc([C@H]2OC(=O)C[C@H]2C(=O)N2CCN(c3ccccc3F)CC2)cc1OC", "inhibition": "-1.64%"},
      {"smiles": "Cc1ccccc1-n1nc(C)c2c1N=C1C(Cl)=CC(Cl)=CN1C2c1ccc(C(=O)O)cc1", "note": "(stereo not given)", "inhibition": "51.3% (active)"},
      {"smiles": "CCCOc1ccc(F)cc1-c1cc(C(=O)NCc2ccc(F)cc2)[nH]n1", "inhibition": "19.4%"},
      {"smiles": "CCOC(=O)[C@]12CCCC=C1N(CCC1=CCCCC1)C(=O)[C@H](CC(=O)NCCCCc1ccccc1)C2", "inhibition": "1.69%"},
      {"smiles": "COC(=O)C1=C(C)N(Cc2cccc(C(F)(F)F)c2)C(=NCc2ccccc2)NC1c1ccccc1C(F)(F)F", "note": "(stereo not given)", "inhibition": "-2.64%"},
      {"smiles": "O=S(=O)(Nc1ccc(C(O)(C(F)(F)F)C(F)(F)F)cc1)c1ccc(-c2ccccn2)s1", "inhibition": "11.8%"},
      {"smiles": "O=C1C(Cl)=C(Oc2ccccc2)C(=O)c2ccccc21", "inhibition": "101% (active)"},
      {"smiles": "Clc1ccc(-n2c(SC/C=C/c3ccccc3)nnc2-c2ccco2)cc1", "inhibition": "1.46%"},
      {"smiles": "CC(NCc1ccco1)C(=O)N1CCCCC1", "note": "(stereo not given)", "inhibition": "0.508%"},
      {"smiles": "Cc1ccc(S(=O)(=O)N(C)C)cc1NC(=O)/C=C/c1cccs1", "inhibition": "57.7% (active)"},
      {"smiles": "O=C(NCC1COc2ccccc2O1)c1ccc(NC(=O)c2cc(F)ccc2F)cc1", "note": "(stereo not given)", "inhibition": "-0.735%"},
      {"smiles": "O=C(CSc1nnc(COc2ccccc2)n1Cc1ccco1)c1ccc2ccccc2c1", "inhibition": "0.338%"},
      {"smiles": "Cc1c(NC(=O)Nc2ccccc2)cccc1[N+](=O)[O-]", "inhibition": "-2.18%"},
      {"smiles": "Cc1nc2cc(NC(=O)NCc3ccccc3)ccc2o1", "inhibition": "-1.07%"},
      {"smiles": "O=C(CNC(=O)C1COc2ccccc2O1)N/N=C/c1cc(Br)c(O)c(Br)c1", "note": "(stereo not given)", "inhibition": "26.9%"},
      {"smiles": "Cc1ccnc(N2CCCC(C(=O)NC3CC3)C2)n1", "note": "(stereo not given)", "inhibition": "-1.73%"},
      {"smiles": "COC(=O)c1ccccc1-n1cc(COC(=O)NCCc2ccccc2)nn1", "inhibition": "-1.58%"},
      {"smiles": "COc1ccc(-n2c(SCC(=O)Nc3ccccc3-c3ccccc3)nnc2-c2cccnc2)cc1", "inhibition": "3.15%"},
      {"smiles": "COc1ccc(CCNC(=O)CSc2nc3c([nH]2)c(=O)n(C)c(=O)n3C)cc1", "inhibition": "-8.19%"},
      {"smiles": "Cc1cccc(N2C(=O)c3cccnc3C2=O)c1", "inhibition": "-1.99%"},
      {"smiles": "COc1cc(NC(=O)COC(=O)c2ccc([N+](=O)[O-])s2)cc(OC)c1OC", "inhibition": "72.8% (active)"},
      {"smiles": "CCCCCCCCC(=O)NCCOc1ccccc1", "inhibition": "1.73%"},
      {"smiles": "O=C(Cn1cc(C(F)(F)F)ccc1=O)Nc1ccc2c(c1)OCCO2", "inhibition": "58% (active)"},
      {"smiles": "COc1cccc(-c2ccc3c(c2)N(Cc2ccccc2OC)C(=O)C(C)S3)c1", "note": "(stereo not given)", "inhibition": "-0.375%"},
      {"smiles": "O=C(Nc1ccc(C(=O)O)c(O)c1)c1ccccc1", "inhibition": "-0.136%"},
      {"smiles": "Cc1ccc(CC2(C)C(=O)Nc3ccc(OC(F)(F)F)cc32)cc1", "note": "(stereo not given)", "inhibition": "-1.93%"},
      {"smiles": "COc1ccc(CN(CCN2CCOCC2)C(=O)c2ccc(C)cc2)cc1OC", "inhibition": "6.86%"},
      {"smiles": "COc1ccc(NC(=O)C2(C)Cc3c(-c4cccc(NC(C)=O)c4)ccnc3O2)cc1OC", "note": "(stereo not given)", "inhibition": "1.97%"},
      {"smiles": "CCN1CCN(CCNC(=O)c2ccc3c(c2)NC(=O)/C(=C\\c2cccc(Cl)c2)S3)CC1", "inhibition": "2.99%"},
      {"smiles": "CSc1nccc(-c2ccc(S(=O)(=O)Nc3ccc(C(O)(C(F)(F)F)C(F)(F)F)cc3)s2)n1", "inhibition": "3.98%"},
      {"smiles": "CCCC(=O)N1CCC1(C)C(=O)NCc1ccc(C(C)C)cc1", "note": "(stereo not given)", "inhibition": "0.789%"},
      {"smiles": "COC(=O)CCCCC1=CCC2C(=O)C=C(O)C2C1", "note": "(stereo not given)", "inhibition": "62.2% (active)"},
      {"smiles": "O=C(CSc1nc2ccccc2nc1N1CCCCC1)N1CCN(S(=O)(=O)c2cccc([N+](=O)[O-])c2)CC1", "inhibition": "-12%"},
      {"smiles": "O=C(CSc1nnc(-c2ccccc2)n1Cc1ccco1)Nc1ccccc1-c1ccccc1", "inhibition": "6.7%"},
      {"smiles": "COc1ccc(-n2c(SCC(=O)Nc3ccc(C)c(Cl)c3)nc3ccccc3c2=O)cc1", "inhibition": "5.51%"},
      {"smiles": "Cc1[nH][nH]c(=O)c1C(c1ccc(-c2ccc(Cl)cc2)o1)c1c(C)[nH][nH]c1=O", "inhibition": "105% (active)"},
      {"smiles": "CCn1c2ccccc2c2cc(NC(=O)CSc3nnc(-c4ccccc4)n3-c3ccc(C)cc3)ccc21", "inhibition": "0.529%"},
      {"smiles": "Cc1ccc(S(=O)(=O)N/N=C(\\c2ccccc2)C2CC2)cc1", "inhibition": "-5.26%"},
      {"smiles": "CCC(=O)N1CCc2cc(S(=O)(=O)CCC(=O)N3CCN(c4ccccc4F)CC3)ccc21", "inhibition": "-2.83%"},
      {"smiles": "CCOC(=O)c1nnn(-c2nonc2OC)c1-c1ccccc1", "inhibition": "113% (active)"},
      {"smiles": "Cc1occc1C(=O)N/N=C/c1ccc(-c2cccc([N+](=O)[O-])c2)o1", "inhibition": "1.62%"}
    ]}
  ]
}
